The campaign covered roughly 69,000 compounds. About 8,600 (12%) showed an effect of 50% or more. The sample holds strong results, similar compounds and a random draw of the others, so the mix is not that of the screen.
System: Plasmodium berghei
Assay: Screen against P. berghei liver stage (PbLuc), transformed with Luciferase, at 10uM
Format: functional, HepG2
Conditions: tested at 10 uM

| Structure (SMILES) | INHIBITION [%] |
| --- | --- |
| COCCN1C(=O)CCC12CCCN(C(=O)CC1CC1)CC2 (configuration not stated) | -15.9 |
| CC(C(=O)NCc1cn2cc(Br)ccc2n1)S(C)(=O)=O (configuration not stated) | 40.6 |
| CC(NC(=O)Cc1ccccc1F)(C(N)=O)c1cccc(Cl)c1 (configuration not stated) | 32 |
| O=C(c1ccncc1)N1CCOC2(COCCN(c3cccnc3)C2)C1 (configuration not stated) | 31.4 |
| CC(C)c1noc(-c2ccc(NCCCN3CCCC(O)C3)nc2)n1 (configuration not stated) | 53 |
| O=C(c1cc[nH]n1)N1CCCC1C1CCN(Cc2ccccc2)CC1 (configuration not stated) | 37.9 |
| CC(NCc1cnc(C2CCC2)s1)c1ccc(-n2cccn2)cc1 (configuration not stated) | 59.4 |
| Cc1nnsc1CNC(=O)c1ccc2c(c1)nc(N1CCOCC1)n2C | -24.6 |
| COc1ccc(C)cc1NC(=O)c1c(C)cn(C)c1CC(=O)O | -0.473 |
| COCc1noc(CN2CCCCC2CCc2cccs2)n1 (configuration not stated) | 51.2 |
| Cc1cccc(-c2noc(CN3CC(n4cccn4)C3)n2)c1 | 14.1 |
| O=C(CCOc1ccc(Cl)cc1)NCCCn1cccn1 | 48.8 |
| CC(C)NC(=O)[C@H]1CCS(=O)(=O)[C@@H]2CN(c3ncccn3)C[C@H]12 | 0.164 |
| Cn1cc(CN2CCCC(CCCc3ccccn3)(C(N)=O)C2)cn1 (configuration not stated) | 20.8 |
| CCc1noc(C(C)N2CCN(S(=O)(=O)N3CCCC3)CC2)n1 (configuration not stated) | -11.4 |
| CCCN1CC(NC(=O)Nc2nc(C)n(C(C)C)n2)CC1=O (configuration not stated) | 44.6 |
| CC(c1ccncn1)N(C)S(=O)(=O)NCc1ccccc1 (configuration not stated) | 4.65 |
| Cc1nnsc1C(=O)NCc1cccnc1N1CCc2ccccc2C1 | 5.8 |
| Cc1cccc(CNC(Cc2ccsc2)c2nccs2)n1 (configuration not stated) | -24.4 |
| O=C(O)c1cnc2c(Br)cccc2c1O | 27.5 |
| COc1ccc(F)c(CNC2CCCc3nc(N(C)C)ncc32)c1 (configuration not stated) | 37.6 |
| O=C(c1cnccn1)N1CCO[C@H]2[C@H](OCc3cccnc3)CC[C@@H]21 | 7.31 |

| Structure (SMILES) | INHIBITION [%] |
| --- | --- |
| c1csc(C(CNCc2cccc3c2OCO3)N2CCOCC2)c1 (configuration not stated) | 61.9 |
| Cc1cc(CN(CC(N)=O)CC(C)C)on1 | 43.2 |
| CC(C)Nc1cc(-c2c[nH]nc2C2CCN(C(=O)C3CCC3)C2)ccn1 (configuration not stated) | 88.45 |
| COCCN1C(=O)C[C@H]2[C@H]1CCN2Cc1ccc(OC)cc1 | 16.5 |
| Cc1nc(COC[C@H]2CC[C@H]3NCC[C@H]3O2)cs1 | 51.2 |
| Cc1cnn(CCC(=O)N2C[C@@H]3CC[C@H]2CN(CC(=O)N(C)C)C3)c1 | 38.5 |
| CN(Cc1ccon1)C(=O)C1CC(=O)N(Cc2cccnc2)C1 (configuration not stated) | -49.3 |
| CCCN(C)CC1CCN(c2ncc(Br)cn2)C1 (configuration not stated) | 68 |
| CCNC(=O)c1ccc2ccc(N(CC)CC)n2c1 | 55.6 |
| COc1cc(CNC(C)Cn2cccn2)cc(OC)c1 (configuration not stated) | 25.1 |
| CSc1ccc(C(=O)N2C[C@@H]3CC[C@H]2CN(Cc2cccnc2)C3)cc1 | -5.19 |
| CC(C)c1nn(C)cc1CNC1CCOc2ccccc21 (configuration not stated) | 31.8 |
| CCCc1nnsc1C(=O)N1CCN(CC(O)c2ccco2)CC1 (configuration not stated) | 7.85 |
| CC(C)=CCN1C(=O)[C@@H]2CC[C@H]1CN(C(=O)CCc1n[nH]c(C)c1C)C2 | 43.8 |
| COCCN1CCc2ncnc(NC3CC3)c2CC1 | -31.1 |
| CCCNC(=O)c1cccc(CNCc2csc(CC)n2)c1 | 12.3 |
| COc1cc(C(=O)N2CCCC2c2noc(C(C)C)n2)on1 (configuration not stated) | -2.143 |
| CN1CCn2nc(-c3nc4ccccc4n3C)cc2C1 | 36.4 |
| Cc1cccc(CN2CCc3ncnc(N4CCN(C)CC4)c3CC2)n1 | -110 |
| Cc1occc1C(=O)N1Cc2nccn2CC(CN2CCOCC2)C1 (configuration not stated) | 5.89 |
| O=C(c1ccco1)N1CCC2(CCC(=O)N2Cc2cccc(F)c2)CC1 | -4.27 |
| CCc1ncncc1C(=O)N1CCN(Cc2ccco2)CC1 | 50.4 |

| Structure (SMILES) | INHIBITION [%] |
| --- | --- |
| O=C(NCCn1ccnc1)N1CCCC1c1ccc2c(c1)OCCO2 (configuration not stated) | -1.25 |
| c1ncc2c(n1)CN(c1ncnc3[nH]ccc13)CC2 | 32.7 |
| CCN(C(=O)C1CCC1)C(c1cccnc1)c1ccc2c(c1)CCO2 (configuration not stated) | 66.2 |
| Cc1noc([C@@]23CCO[C@@H]2CCN(Cc2scnc2C)C3)n1 | 18.6 |
| CSCCN1CCC(NC(=O)c2cccc(C3CCCNC3)c2)CC1 (configuration not stated) | 50.8 |
| O=C(NC1(c2nccs2)CCCC1)c1cc(C2CC2)[nH]n1 | 29.8 |
| CC1=N[C@@]2(CC[C@@H]3CN(S(=O)(=O)CC(C)C)C[C@@H]32)C(=O)N1CC(C)C | 40.4 |
| COc1ccc(N2CCC(N3CCOC(C(F)(F)F)C3)CC2)cc1 (configuration not stated) | -25.2 |
| c1cc(-c2nc(C3CCN(Cc4ccsc4)CC3)no2)ccn1 | 50.8 |
| CN1CCc2onc(Cn3cccc3)c2C1 | -7.24 |
| O=C(c1ccccc1)N1CC[C@H]2C[C@H](c3nnc(C4CC4)o3)O[C@@H]2C1 | 38.5 |
| CC(C)c1nnc2n1CCN(C(=O)c1cccc(S(C)(=O)=O)c1)C2 | 45.7 |
| Cc1ccc(CN2CCC[C@@H]3CN(C(=O)c4ccco4)C[C@@H]32)o1 | -2.35 |
| CN(CCN1CCN(c2ccccc2)CC1)C(=O)Nc1ccccn1 | 45.4 |
| Cc1csc(N2CCCN(C(=O)c3cccs3)CC2)n1 | 29.2 |
| CN(C)c1ccc(CNCc2ccc(N3CCOCC3)cc2)cn1 | -0.551 |
| c1nc(CCC2CCCCN2)cc(N2CCCC2)n1 (configuration not stated) | 32.8 |
| Cc1cc(C(=O)NCc2ccnc(N3CCN(C)CC3)c2)no1 | 17.34 |
| CCNC(=O)c1sccc1N(C)S(=O)(=O)c1ccc(Cl)cc1 | 26.7 |
| CC(C)c1noc(CN(Cc2ccccc2F)C2CC2)n1 | 16.8 |
| O=C(COC1CCCC1)NCCc1noc(-c2ccccn2)n1 | -13.1 |
| Cc1csc(CN2CC[C@H]3C[C@H](c4noc(C)n4)O[C@@H]3C2)n1 | 42.5 |

| Structure (SMILES) | INHIBITION [%] |
| --- | --- |
| CC1CCCCN1Cc1nc(Cc2ccccc2)no1 (configuration not stated) | 20.2 |
| CC1(C)OC(=O)N(CCCOc2ccc(F)cc2)C1=O | 10.7 |
| Cc1ccnn1CCNC(=O)C1CCN(S(=O)(=O)c2ccc(F)cc2)C1 (configuration not stated) | 41.2 |
| O=C(CN1CCN(CC(O)C2CC2)CC1)NCc1ccc(F)cc1 (configuration not stated) | 1.58 |
| O=C(C1CC1)N1CC[C@@H]2[C@H](CC1)N(Cc1cccnc1)CCS2(=O)=O | -49.8 |
| CC(C)(C)n1cc(C#N)cc1NC(=O)CCNC(=O)c1ccco1 | 26.5 |
| c1ccc2oc(CN3CCCCC3Cn3cncn3)nc2c1 (configuration not stated) | 55.4 |
| CCOc1ccc(C#N)cc1NCC(=O)OC | -38.7 |
| COC(=O)C(NC(=O)CCOC(C)C)c1cc(F)ccc1F (configuration not stated) | -19.9 |
| COc1cccc([C@@]2(O)CC[C@@H]3CN(C(=O)c4c[nH]nc4C)C[C@@H]32)c1 | 15.15 |
| Cc1cnc(C(=O)N2C[C@@H]3[C@@H](C2)OCC(=O)N3CC2CCCC2)cn1 | -18.5 |
| CC(C)(C)CC(=O)NC(C)(C(N)=O)c1cccc(Cl)c1 (configuration not stated) | 74.5 |
| CCc1nc(CN(C)C2CCN(Cc3cnc(C)cn3)C2)no1 (configuration not stated) | 67.5 |
| CCCC(C)N(C)Cc1nnc(-c2ccco2)o1 (configuration not stated) | 26.9 |
| CCOCCN1CCN(C=C2NN=C(c3occc3C)O2)CC1CC (configuration not stated) | 76.7 |
| O=C(NCc1ccccc1CN1CCC(O)CC1)Nc1ccccn1 | 52 |
| Cc1ncsc1C(=O)N1CCCC1c1c(C)nn(C)c1Cl (configuration not stated) | -0.96 |
| CCn1ccnc1CN1CCCN(C(=O)c2csc(C)n2)CC1 | -1.55 |
| CCOCCN1CCN(Cc2csc(-c3cnn(C)c3)n2)CC1 | -22.1 |
| Cc1noc(C)c1CN1CCC2(CC1)CC(Oc1cccnc1)CO2 (configuration not stated) | 21.6 |
| Cn1cc(C(O)CNC(=O)c2cc(Br)ccc2Cl)cn1 (configuration not stated) | 19.8 |
| CN(C)c1ncc(-c2cccc(C(N)=O)c2)c(C2CNCCO2)n1 (configuration not stated) | 17.3 |

| Structure (SMILES) | INHIBITION [%] |
| --- | --- |
| O=C(N1CCCO1)[C@]12COC[C@H]1CN(Cc1nccs1)C2 | 7.24 |
| O=C(NC1CCN(c2ccccc2OC(F)F)C1)c1cccnc1 (configuration not stated) | 27.5 |
| CCOCCC(=O)N1CCCC(c2ncc[nH]2)C1 (configuration not stated) | 48.1 |
| COCc1nc(C(=O)N2CCCC(n3cccn3)C2)cs1 (configuration not stated) | 17.8 |
| C=C(C)CN1CCN(Cc2cnc(-c3ccc(OC)cc3)nc2)CC1 | 44.8 |
| CCS(=O)(=O)N1CCC2(CN(c3cccc(C)n3)C2)C1 | 18.5 |
| c1c(CN2CCCC2)nc2n1CCN(CC1CC1)C2 | -44.4 |
| O=C(N1CCCC1)N1C[C@H]2CCC[C@@]2(COCc2ccccn2)C1 | 63.8 |
| O=C(O)CSc1nnc(-c2cn[nH]c2)n1-c1ccccc1C(F)(F)F | 90.8 |
| Clc1ccc(C2(CNC3=NCCN3)CCCC2)cc1 | 68.2 |
| CNC(=O)C1CCN(c2ncnc3c2CCN(C(=O)C2CC2)C3)C1 (configuration not stated) | 57.8 |
| CCc1cnc(C(C)NC(=O)N2CCCN(CC(F)F)CC2)s1 (configuration not stated) | -37.8 |
| Cc1cc(N(C)C)cc(C2CCN(S(=O)(=O)c3cccs3)C2)n1 (configuration not stated) | 46.55 |
| CC1(C)CN=C(N2CCN(CC3CCCO3)CC2)S1 (configuration not stated) | 25.5 |
| COc1ccccc1CN(C)C(=O)C[S+]([O-])Cc1cc(C)on1 (configuration not stated) | 5.29 |
| CN1CCCC1CCn1ccnc1-c1nc2ccccc2[nH]1 (configuration not stated) | 53.9 |
| CC(=O)N1CCO[C@@H]2CN(S(=O)(=O)C3CC3)CC[C@@H]2C1 | 37.6 |
| COc1c(C(=O)N2CCOCC2)cnc2c1c(C)nn2C | 2.59 |
| CN1CCN2C[C@@H](CO)[C@H](c3ccccc3)[C@H]2C1 | 17.7 |

Reference: ChEMBL document CHEMBL4513216, “Probing the Open Global Health Chemical Diversity Library for Multistage-Active Starting Points for Next-Generation Antimalarials” (ACS Infect Dis, 2020)
